CtBP-E1A inh = qHTS Assay for Inhibitors of the CtBP/E1A Interaction. activity change, % (no concentration beside the values). AlphaScreen GST-E1A/His-CtBP binding, 1536-well; active compounds read low. CtBP / adenovirus E1A interaction (AlphaScreen). actives 0.49% (n = 340,000). AID 651724, 2012; note: % is set by controls: 0 for no effect and ±100 for the full control effect
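AlphaScreen with 125 nM GST-E1A and 125 nM His-CtBP (5X stocks) in Tris pH 8.0, 300 mM NaCl, BSA, Tween 20, TCEP. Compounds preincubated 2 h at 37 deg C, then glutathione donor/nickel acceptor beads added for 1 h at 37 deg C in dark.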
Six1-Eya2 blk = qHTS Assay for Inhibitors of the Six1/Eya2 Interaction | Homeobox protein SIX1 (Homo sapiens) + Protein phosphatase EYA2 (Homo sapiens), … | AlphaScreen GST-Six1/His-Eya2 binding, biochemical; active compounds read low | activity change, % (concentration not given with the values) | actives 0.56% (n = 360,000) | AID 651725, 2012; note: % is set by controls: 0 for no effect and ±100 for the full control effect
Target sequence (O00167 whole entry, looked up): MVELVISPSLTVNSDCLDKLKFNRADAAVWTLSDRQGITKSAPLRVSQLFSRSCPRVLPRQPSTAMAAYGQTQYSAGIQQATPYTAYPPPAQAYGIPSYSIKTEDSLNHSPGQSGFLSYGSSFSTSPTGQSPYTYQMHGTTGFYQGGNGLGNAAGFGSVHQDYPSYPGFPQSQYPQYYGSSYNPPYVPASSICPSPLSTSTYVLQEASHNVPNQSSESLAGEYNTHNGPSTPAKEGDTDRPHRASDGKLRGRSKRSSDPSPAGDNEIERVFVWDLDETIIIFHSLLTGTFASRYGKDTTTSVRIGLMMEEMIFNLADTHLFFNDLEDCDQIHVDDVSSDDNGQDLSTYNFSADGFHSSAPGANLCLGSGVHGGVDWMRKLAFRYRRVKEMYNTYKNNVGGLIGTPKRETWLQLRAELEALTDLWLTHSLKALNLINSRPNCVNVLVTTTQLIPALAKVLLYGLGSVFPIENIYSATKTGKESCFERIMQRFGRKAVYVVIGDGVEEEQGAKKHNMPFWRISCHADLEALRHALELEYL
Target sequence (Q15475 whole entry, looked up): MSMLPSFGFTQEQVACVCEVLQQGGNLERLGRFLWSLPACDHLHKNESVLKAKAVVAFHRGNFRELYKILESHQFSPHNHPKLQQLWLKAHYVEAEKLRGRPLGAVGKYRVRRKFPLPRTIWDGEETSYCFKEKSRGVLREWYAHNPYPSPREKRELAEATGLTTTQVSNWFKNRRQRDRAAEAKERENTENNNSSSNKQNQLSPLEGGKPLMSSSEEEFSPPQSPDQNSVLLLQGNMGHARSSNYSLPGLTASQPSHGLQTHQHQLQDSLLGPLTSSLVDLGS
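Compounds are tested against tagged Six1 and Eya2 proteins bridged by glutathione donor and nickel acceptor beads; after a one-hour incubation at 37 °C without light, AlphaScreen emission is recorded.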
MBNL1-CUG inh = qHTS Assay for Inhibitors of MBNL1-poly(CUG) RNA binding; TR-FRET MBNL1-His/biotin-(CUG)12 binding, 665/545 ratio; AID 2675, 2010; Potency, µM (top dose mostly 57.5 µM), for inactives: top-dose activity change, negative = inhibition, actives largely listed as inhibitors; actives 0.036% (n = 280,000); Muscleblind-like protein 1 (Homo sapiens), Q9NR56; active = well fitted inhibition curve with a large enough effect in the signal ratio, with a control signal flat, not every such curve was filed as active; inconclusive = small, poorly fitted or top-dose-only effect, or effect the other way, or a change in a side signal; inactive = no such curve, though single readings can be large or run the other way; the % refers to the signal ratio; note: potency is the fitted concentration of half-maximal effect; % is set by controls: 0 for no effect and ±100 for the full control effect
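Compound titration spanned 92 nM–58 uM against the MBNL1-His/biotin-(CUG)12 complex. After 60 min at room temperature with 5 nM streptavidin-XL665 and 0.055 ng/ul terbium anti-His, ratiometric 665/545 nm emission (Ex 340 nm) normalized to controls.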
Mito fusion act = qHTS Assay for Small Molecule Inhibitors of Mitochondrial Division or Activators of Mitochondrial Fusion | actives 0.23% (n = 320,000) | S. cerevisiae fusion-defective mutant growth rescue, CellTiterGlo 48 h | Potency, µM (top dose mostly 46.1 µM), without a hit: at the highest dose growth rescue (activation), actives largely listed as activators; active = well fitted activation curve with a large enough effect; inconclusive = small, poorly fitted or top-dose-only effect; inactive = no such curve, though single readings can be large or run the other way; note: potency is the fitted concentration of half-maximal effect; % of control where 0% means no effect; nearly all actives have a fitted effect of over 45% in size
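Yeast fusion mutant, YPEG (non-fermentable carbon), compound, 48 h at 37C non-permissive; CellTiterGlo added, 10 min RT, luminescence read. Rescued growth = division inhibition.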
uPA surface inh = qHTS for Inhibitors of Cell Surface uPA Generation. cell surface uPA generation assay, qHTS. Potency, µM (doses to about 38.3 µM), without a hit: top-dose activity change, negative = inhibition, most hits filed as inhibitors. actives 0.31% (n = 330,000). AID 540303, 2011; active = well fitted inhibition curve with a large enough effect; inconclusive = small, poorly fitted or top-dose-only effect; inactive = no such curve, though single readings can be large or run the other way; tested in mouse RAW 264.7 cells; note: potency is the fitted concentration of half-maximal effect; % is set by controls: 0 for no effect and ±100 for the full control effect; nearly all actives have a fitted effect of over 55% in size
The depositor's hits bear a star; ? = inconclusive; · = no result given. An excerpt weighted towards active compounds, which were near 1.1% of everything screened. Cut-off read from the data, not from the text of the source, unless noted: active = activity change below about -65%; inconclusive = mostly about -30% to -63%; inactive = weaker than that.

SMILES	CtBP-E1A inh	Six1-Eya2 blk	MBNL1-CUG inh	Mito fusion act	uPA surface inh
Cc1ccc(NC(=O)c2ccc(OCC3CCCO3)cc2)cc1Cl (stereo not given)	3.7	-6.4	·	·	·
C=CC[n+]1c(/C=C2\C=Cc3cc(C)ccc3N2CC)ccc2ccccc21	·	?	·	-2.7%	8.91µM*
Cc1cc(C)cc(-c2nnc(SCC(=O)Nc3cc(C)on3)o2)c1	-65.4*	?	·	-4.9%	4.2%
CC(=O)Nc1sc2c(c1-c1nc3ccccc3s1)CN(C(C)C)CC2	·	·	·	·	2µM*
CC1CCN(S(=O)(=O)c2cc([N+](=O)[O-])ccc2Cl)CC1	·	-6.5	?	6.3%	7.94µM*
COc1cc(S(=O)(=O)N2CCN(Cc3ccc4c(c3)OCO4)CC2)c(C)cc1C	-15.7	-23.7	-4.5%	14.1µM*	8.1%
CC(C)NC(=O)N(C)C[C@H]1Oc2ccc(NC(=O)NC3CCCCC3)cc2C(=O)N([C@H](C)CO)C[C@@H]1C	-8.5	1.9	·	·	14.3%
Cc1ccc(CNC(=O)c2c(C)cc(=O)oc2C)cc1	2.8	-0.7	11.0%	-3.0%	·
O=C(NC1CCCCC1)C1c2ccccc2OCC(=O)N1CCc1ccccc1 (stereo not given)	5.2	2.0	·	·	·
Cc1cc(/C=C(/C#N)c2nc3ccccc3[nH]2)c(C)n1-c1cc(C(=O)O)cc(C(=O)O)c1	-65.6*	-69.2*	?	1.1%	-0.8%
CCC(=O)NC(c1ccc(OC)cc1)c1c(O)ccc2ccccc12 (stereo not given)	·	0.8	2.5%	-0.9%	5.62µM*
COc1ccc(N2CCN(C(c3cccs3)c3nnnn3C3CCCC3)CC2)cc1 (stereo not given)	-22.9	?	-3.6%	11.2µM*	1.1%
Cc1occc1C(=O)N/N=C/C(Br)=C/c1ccccc1	?	-10.9	13.1%	3.5%	-12.5%
Cc1ccc2cc(CN(Cc3ccco3)C(=S)NCC3CCCO3)c(=O)[nH]c2c1 (stereo not given)	-9.6	-7.9	4.3%	7.9%	-0.6%
COc1ccccc1CCn1cnc(Cc2ccccc2)c1C(C)C	-0.5	-18.5	·	·	·
O=C(CN1CCOCC1)N/N=C/c1ccc(C(=O)O)cc1	12.8	4.9	1.6%	-4.6%	-16.9%
Cc1ccc(C(=O)O/N=C(\N)c2ccccn2)c(Cl)c1	·	-2.9	-7.4%	-6.2%	?
Cc1ccccc1CN1C(=O)CSCC1(C)C(=O)NC(C)C (stereo not given)	3.2	-1.6	·	·	·
CSc1ncc(CN2CCCC(C(=O)c3ccc(C(C)(C)C)cc3)C2)cn1 (stereo not given)	·	-16.3	8.8%	12.6µM*	-19.3%
CCCCNC(=O)c1nc(C2CCN(S(=O)(=O)c3ccccc3C(F)(F)F)CC2)oc1-c1cccc(C(F)(F)F)c1	5.4	1.8	·	·	·
COc1ccccc1N1CCN(Cc2ccc(O)c3ncccc23)CC1	-90.0*	-91.4*	10.2%	-2.2%	·
COc1ccc(-c2c(N)cnc(C(=O)O)c2C)c(OCc2ccccc2)c1OC	-7.8	-82.5*	·	·	·
Cc1nn(CC(=O)NCCCN2CC(C)CC(C)C2)c(=O)c2cccn12 (stereo not given)	5.0	3.3	0.7%	-0.7%	-0.2%
NNC(=O)c1sc2cc(C(F)(F)F)cnc2c1-c1cccnc1	2.5	1.8	-1.9%	3.4%	-1.0%
COc1ccc(Cl)cc1C(Nc1cccnc1)c1ccc2cccnc2c1O (stereo not given)	-67.4*	?	21.1%	0.2%	-17.4%
SMILES	CtBP-E1A inh	Six1-Eya2 blk	MBNL1-CUG inh	Mito fusion act	uPA surface inh
Cn1cc(Cc2ccccc2)c(=O)c(Cc2ccccc2)c1	10.5	4.2	·	·	-1.6%
CCc1ccccc1Nc1nn2c(=O)c3ccc(C(=O)NCc4ccccn4)cc3nc2s1	-78.7*	?	14.7%	-1.8%	?
Oc1[nH]c2ccc(Br)cc2c1N=NC(=S)N1CCOCC1	?	-78.1*	·	-3.8%	?
CC(C)Nc1ncnc2c1ncn2[C@H]1CN(Cc2cccs2)C[C@@H](CO)O1	9.9	2.7	·	·	·
CCOc1ccc(C2CC=C(C(C)=O)CN2S(=O)(=O)c2ccc(C)cc2)cc1 (stereo not given)	-9.4	11.8	·	·	·
Cc1ccc(S(=O)(=O)Nc2ccccc2-c2ccccc2NS(=O)(=O)c2ccc(C)cc2)cc1	-2.0	-6.6	-11.6%	1.8%	9.2%
Cc1ccc2cc(C)c3nnc(SCc4ccc(C(=O)O)cc4)n3c2c1C	-9.1	-4.1	15.7%	-2.3%	-5.5%
Cc1cnn(-c2cc(N/N=C/c3ccccc3F)ncn2)c1	-2.0	7.5	-7.8%	4.7%	1.5%
O=S(=O)(Nc1cccc(-c2cn3cccnc3n2)c1)c1ccccc1	-21.4	-83.4*	·	7.4%	23.3%
Nc1c(S(=O)(=O)O)cc(NC(=O)c2ccccc2)c2c1C(=O)c1ccccc1C2=O	·	-70.6*	?	-25.3%	3.5%
c1coc(C2Nc3ccccc3C3OCCC23)c1 (stereo not given)	-0.7	-11.5	6.3%	0.2%	-4.8%
O=C(N/N=C/c1cc([N+](=O)[O-])ccc1O)C1C2CCCCC21 (stereo not given)	·	·	8.7%	1.9%	·
OCCCNc1nc(-c2ccc(Br)cc2)nnc1-c1ccc(Cl)cc1	-21.5	-10.0	25.6%	22.4µM*	3.1%
C=CC[C@]12C=C(OC)C(=O)C(OC)=C1O[C@@H](c1ccc3c(c1)OCO3)[C@H]2C	-2.1	-3.3	·	·	-15.1%
O=C(Nc1ccc(Br)cc1)c1ccc(Br)c(S(=O)(=O)Nc2cccnc2)c1	-65.7*	?	·	-0.2%	0.9%
C/C(C/C(C)=C1/SC(=S)NC1=O)=C1\SC(=S)NC1=O	?	-70.9*	71.1%	2.8%	3.1%
CCC1CCCCN1CCCNC(=O)C1CCN(Cc2nc(-c3ccc(Cl)cc3)oc2C)CC1 (stereo not given)	·	8.2	5.1%	-1.0%	10µM*
N#Cc1cc2c(nc1SCC(=O)Nc1nccs1)CCCCC2	?	?	?	12.7%	·
O=C(N/N=C/c1cc(Cl)ccc1O)c1cccnc1	-91.4*	-67.6*	?	2.1%	-14.1%
Cc1ccc(Nc2nc(-c3cccs3)cs2)nc1	17.9	-19.2	13.9%	17.3%	?
COc1ccc(CNC(=O)CC[C@H]2O[C@@H](n3ccc(=O)[nH]c3=O)[C@H](O)[C@@H]2O)cc1	7.3	0.7	·	·	·
CCCS(=O)(=O)NC(=O)C1(C)CCN(C(=O)c2cc(F)ccc2C)C1 (stereo not given)	-1.5	0.8	·	·	·
Cc1cc(C(=O)COC(=O)c2ccc[nH]c2=O)c(C)n1-c1ccccc1F	·	-1.7	0.8%	11.4%	2.82µM*
Cc1cc(C(=O)N/N=C/C=C/c2ccccc2)n[nH]1	4.3	-5.2	?	-2.0%	-0.3%
CCOc1ccccc1/C=N/Nc1ccnc(=O)[nH]1	-16.2	-6.4	1.9%	3.2%	-2.0%

High-throughput results as filed in PubChem.
